Growth inhibition data for 39 molecules are collected here from PubChem BioAssay (NCI).

The panel holds about 79,000 compounds, 15% with a hit somewhere; the sample as a whole holds those more often. A number with no mark means an inactive call. Activity calls are given as the source filed them. Cut-off read from the data, not from the text of the source: active = growth inhibition above about 70%; inactive = the rest.

A short description of one experiment: NCI Yeast Anticancer Drug Screen. Data for the sgs1 mgt1 strain (AID 161).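 Note: 0% = growth of cultures given vehicle only.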 To be noted: S. cerevisiae sgs1 mgt1 strain, at 50.0 µM, hits give high values. The gist of the method:
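Growth of a repair-deficient yeast mutant was monitored after compound treatment and expressed as inhibition relative to vehicle-treated cultures.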
As for `CCCc1cc(C(=O)OCC)cc(CCC)c1O`, the growth inhibition was 79.3% (active).
Turning to `CC(C)[N+]([O-])(CCCNc1c2ccccc2nc2cccc([N+](=O)[O-])c12)C(C)C`, the growth inhibition is 93.6% (active).
Regarding `COc1cc2c3c(cccc3c1)C(=O)N(CCN(C)C)C2=O`, the growth inhibition was -13.1%.
On to `NC(=O)NN=C(CS)CS`, for which the growth inhibition was 75% (active).
Same read-out and setting: the result for `Cc1ccc(NC(=O)/C(Cl)=C(\Cl)C(=O)O)cc1C` reads 99.5% (active).
Still for that read-out and setting: to `CCN(CC)CC[n+]1ccc2c(C)c3[nH]c4ccc(O)cc4c3c(C)c2c1` belongs 1.5%; to `CC(CC(C)(C)[N+](C)(C)C)[N+](C)(C)C` (stereo not drawn), 95.8% (active); to `COc1ccc(OC)c2cc3ccccc3cc12`, 73.1% (active).
Still for that read-out and setting: to `Nc1ncncc1C(C1=C(O)COC1=O)C1=C(O)COC1=O` belongs 8%; to `CSC1=NNC(SC)=NN1`, 58.5%.
In the case of `Cc1c(Cl)ccc2c1S(=O)(=O)c1cccc(Cl)c1-2`, the growth inhibition was 20.9%.
Consider `[O-][n+]1c2ccc(O)cc2nc2ccc(Cl)cc21`, for which the growth inhibition is 67%.
`COc1ccc2ccc3ccccc3c2c1C=O`: the growth inhibition is 55.8%.
Same read-out and setting: to `Nc1ccc2c(c1)C(=O)c1cccc(N)c1C2=O` belongs 42.9%; to `O=C(c1ccc(Cl)cc1Cl)C(Cl)Cl`, 83.8% (active); to `COc1cc(C(=O)/C=C/c2ccccc2O)ccc1O`, 94.4% (active).
Regarding `O=Cc1cccc2ccc3ccccc3c12`, the growth inhibition is 98.2% (active).
Still for that read-out and setting: to `O=C(Nc1ccc(Cl)cc1)OCC#CCCl` belongs 96.7% (active); to `Cn1ccnc1Oc1ccc(Cl)cc1`, 32.1%; to `c1ccc2c(c1)C(=NCCCN1CCCCCC1)c1cccn1-2`, 84.5% (active).
Still for that read-out and setting: the result for `C/C(=N\O)C1CC2C=C(C#N)C1N(Cc1ccccc1)C2` (stereo not drawn) reads 3.75%.
On the same count and under the same terms, to `O=[N+]([O-])C(=C(Sc1ccccc1)Sc1ccccc1)C(Cl)=C(Cl)Cl` belongs 62.6%; to `CCCCCCCCCC/C=C\C(=O)O`, 88.5% (active).
With `COc1ccc(N=C2C(=O)Nc3ccc(Br)cc32)cc1`, the growth inhibition is 28.9%.
Take `COc1ccccc1C(=O)OCC1CCCN2CCCCC12` (stereo not drawn): the growth inhibition was 91.6% (active).
The same measure, in the same setting: the result for `CC(C)(Br)C(=O)/C=C/c1ccc(Cl)c(Cl)c1` reads 85.8% (active); that for `Nc1ccccc1CC(O)C(=O)O` (stereo not drawn), 94.5% (active); that for `CC(=O)N/N=C/C(C)(C)C(C)(C)/C=N/NC(C)=O`, 70% (active).
Consider `CN(C)c1nc2sc3c(c2c(=O)o1)CCCC3`, for which the growth inhibition was 54.3%.
Same read-out and setting: to `CC(C)OC(=O)Oc1ccccc1OC(=O)OC(C)C` belongs 1.8%.
Still for that read-out and setting: to `Cc1ccc(N)c(S)c1` belongs 80.3% (active); to `O=C(O)c1ccccc1NC(=S)c1ccccc1`, -0.55%.
Turning to `COC(=O)c1ccc(NCC2=CC(=O)C=CC2=O)cc1O`, the growth inhibition was 93.5% (active).
Regarding `NC(N)=N/N=C\c1c2ccccc2cc2ccccc12`, the growth inhibition is 33.6%.
Same read-out and setting: the result for `COC(=O)CSSCc1ccc([N+](=O)[O-])cc1` reads 94.7% (active).
Same read-out and setting: to `CCS(=O)(=O)c1ccc(/C=C/C=N/NC(=S)NCC(C)C)cc1` belongs 77% (active); to `N#CC(C(=O)Nc1ccccc1)C1=C(Cl)C(=O)c2ccccc2C1=O` (stereo not drawn), 93.1% (active).
Same read-out and setting: to `C[C@H](CCC(=O)NN)[C@H]1CC[C@H]2[C@@H]3CC[C@@H]4C[C@H](O)CC[C@]4(C)[C@H]3CC[C@]12C` belongs 35.3%; to `CC[n+]1ccc2c(C)c3[nH]c4ccc(O)cc4c3c(C)c2c1`, 9.25%.

The next experiment in a line: NCI Yeast Anticancer Drug Screen. Data for the CLN2oe strain (AID 163).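 Note: 0% = growth of vehicle-only control cultures.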 To be noted: S. cerevisiae CLN2oe strain, at 1.2 µM, hits give high values. The gist of the method:
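Values reflect how much compound exposure reduced yeast growth, referenced to vehicle-exposed cells. Assay organism is a strain with a defined genetic change affecting cell-cycle control.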
`CCCc1cc(C(=O)OCC)cc(CCC)c1O`: the growth inhibition was -1%.
The same measure, in the same setting: to `CC(C)[N+]([O-])(CCCNc1c2ccccc2nc2cccc([N+](=O)[O-])c12)C(C)C` belongs -3%; to `COc1cc2c3c(cccc3c1)C(=O)N(CCN(C)C)C2=O`, -5%; to `NC(=O)NN=C(CS)CS`, -9%.
Same read-out and setting: the result for `Cc1ccc(NC(=O)/C(Cl)=C(\Cl)C(=O)O)cc1C` reads 3%; that for `CCN(CC)CC[n+]1ccc2c(C)c3[nH]c4ccc(O)cc4c3c(C)c2c1`, -8%.
On the same count and under the same terms, to `CC(CC(C)(C)[N+](C)(C)C)[N+](C)(C)C` (stereo not drawn) belongs -11%; to `COc1ccc(OC)c2cc3ccccc3cc12`, 12%.
In the case of `Nc1ncncc1C(C1=C(O)COC1=O)C1=C(O)COC1=O`, the growth inhibition is -7%.
Same read-out and setting: to `CSC1=NNC(SC)=NN1` belongs -8%.
On the same count and under the same terms, the result for `Cc1c(Cl)ccc2c1S(=O)(=O)c1cccc(Cl)c1-2` reads -5%.
On the same count and under the same terms, to `[O-][n+]1c2ccc(O)cc2nc2ccc(Cl)cc21` belongs 0%; to `COc1ccc2ccc3ccccc3c2c1C=O`, -6%; to `Nc1ccc2c(c1)C(=O)c1cccc(N)c1C2=O`, -2%.
Take `O=C(c1ccc(Cl)cc1Cl)C(Cl)Cl`: the growth inhibition is -11%.
With `COc1cc(C(=O)/C=C/c2ccccc2O)ccc1O`, the growth inhibition was 19%.
On the same count and under the same terms, to `O=Cc1cccc2ccc3ccccc3c12` belongs -1%; to `O=C(Nc1ccc(Cl)cc1)OCC#CCCl`, -6%; to `Cn1ccnc1Oc1ccc(Cl)cc1`, -8%.
Take `c1ccc2c(c1)C(=NCCCN1CCCCCC1)c1cccn1-2`: the growth inhibition was -10%.
On the same count and under the same terms, to `C/C(=N\O)C1CC2C=C(C#N)C1N(Cc1ccccc1)C2` (stereo not drawn) belongs -5%.
Still for that read-out and setting: to `O=[N+]([O-])C(=C(Sc1ccccc1)Sc1ccccc1)C(Cl)=C(Cl)Cl` belongs 4%; to `CCCCCCCCCC/C=C\C(=O)O`, 15%.
Consider `COc1ccc(N=C2C(=O)Nc3ccc(Br)cc32)cc1`, for which the growth inhibition was -7%.
On the same count and under the same terms, to `COc1ccccc1C(=O)OCC1CCCN2CCCCC12` (stereo not drawn) belongs 8%; to `CC(C)(Br)C(=O)/C=C/c1ccc(Cl)c(Cl)c1`, -3%.
The same measure, in the same setting: to `Nc1ccccc1CC(O)C(=O)O` (stereo not drawn) belongs 5%.
In the case of `CC(=O)N/N=C/C(C)(C)C(C)(C)/C=N/NC(C)=O`, the growth inhibition is 9%.
Same read-out and setting: the result for `CN(C)c1nc2sc3c(c2c(=O)o1)CCCC3` reads 1%; that for `CC(C)OC(=O)Oc1ccccc1OC(=O)OC(C)C`, 2%.
`Cc1ccc(N)c(S)c1`: the growth inhibition is -15%.
Same read-out and setting: to `O=C(O)c1ccccc1NC(=S)c1ccccc1` belongs 0%; to `COC(=O)c1ccc(NCC2=CC(=O)C=CC2=O)cc1O`, 8%.
The same measure, in the same setting: to `NC(N)=N/N=C\c1c2ccccc2cc2ccccc12` belongs -29%.
On the same count and under the same terms, to `COC(=O)CSSCc1ccc([N+](=O)[O-])cc1` belongs -1%; to `CCS(=O)(=O)c1ccc(/C=C/C=N/NC(=S)NCC(C)C)cc1`, 2%.
As to `N#CC(C(=O)Nc1ccccc1)C1=C(Cl)C(=O)c2ccccc2C1=O` (stereo not drawn), the growth inhibition was 4%.
Same read-out and setting: to `C[C@H](CCC(=O)NN)[C@H]1CC[C@H]2[C@@H]3CC[C@@H]4C[C@H](O)CC[C@]4(C)[C@H]3CC[C@]12C` belongs -4%; to `CC[n+]1ccc2c(C)c3[nH]c4ccc(O)cc4c3c(C)c2c1`, 5%.
